Screening data deposited in PubChem BioAssay by National Center for Advancing Translational Sciences (NCATS).
D1 antag: antagonists of human D1 dopamine receptor | AID 504652 | activity change, negative = inhibition, % at 10 µM | 3.2% of 360,000 active | HEK293 TREx D1 cells, calcium flux, dopamine EC80; stronger effect = lower value | P21728; in the data active = activity change below about -30%
Target sequence (P21728 whole entry, looked up): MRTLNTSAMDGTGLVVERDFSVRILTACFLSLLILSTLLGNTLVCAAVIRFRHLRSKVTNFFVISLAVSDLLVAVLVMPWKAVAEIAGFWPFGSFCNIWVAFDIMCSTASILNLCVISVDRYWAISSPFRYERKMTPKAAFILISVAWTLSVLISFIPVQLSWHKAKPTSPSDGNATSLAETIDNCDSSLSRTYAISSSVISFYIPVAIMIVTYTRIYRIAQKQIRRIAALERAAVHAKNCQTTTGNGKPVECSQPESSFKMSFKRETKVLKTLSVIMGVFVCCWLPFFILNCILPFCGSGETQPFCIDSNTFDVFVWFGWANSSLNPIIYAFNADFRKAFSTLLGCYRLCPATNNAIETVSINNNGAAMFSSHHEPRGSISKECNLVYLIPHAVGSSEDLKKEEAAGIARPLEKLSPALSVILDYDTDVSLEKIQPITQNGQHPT
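Inducible Hek293 Trex D1 cells (tetracycline, overnight, 30 C). Calcium dye 30–90 min RT. Antagonist mode: EC80 dopamine added after 180 s compound read.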
TRHR PAM: TRH receptor (human) allosteric enhancement. TRHR cells, fluo-8 calcium fluorescence, EC20 TRH enhancement. enhancement, % at 2 µM. 0.66% of 360,000 active. P34981; in the data active = enhancement above about 30%
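TRHR-expressing cells loaded with fluo-8 calcium dye were read kinetically (ex 480/em 530) during compound addition, then stimulated with an EC20 of TRH (10 nM final). Enhancement of the Gq-mediated intracellular calcium response was scored.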
TRHR ag: TRH receptor (human) agonism | TRHR cells, calcium flux fluo-8, FDSS agonist mode | activation, % at 2 µM | 0.18% of 360,000 active | AID 493084 | P34981
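Read-out: compound-evoked intracellular calcium rise in TRHR cells, fluo-8 dye, kinetic FDSS fluorescence at 1 s/cycle following a 10-cycle baseline. Cells cultured overnight before dye loading (30 min–1.5 h, RT).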
D1 potentiator: enhances dopamine response at the human D1 receptor; HEK293 TREx D1 cells, calcium flux, dopamine EC20 potentiation; potentiation, % at 10 µM; 0.036% of 360,000 active; AID 504651; in the data active = potentiation above about 30%
D1 ag: human D1 receptor agonism | P21728 | HEK293 T-REx D1 cells, calcium flux, agonist mode | activation, % at 2 µM | 1% of 360,000 active | AID 504660
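Inducible HEK293 T-REx D1 cells, force-coupled to calcium signalling, were plated at 4000 cells/well with tetracycline and held overnight at 30 C. After no-wash calcium dye loading, compound-evoked calcium rise over 180 s flagged agonists.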
Each line names hits and unclear results; the compound was inactive in the other large screens; ! = not active in a repeat. A selection: hits, their analogues and other compounds. The true share with any hit is near 4.7%. Cut-off read from the data, not from the text of the source, unless noted: active = activation above about 30%; inactive = the rest.

Cc1ccc2oc(-c3cc(NC(=O)c4ccco4)ccc3Cl)nc2c1	D1 antag -39.4
Cc1ccc(-c2nnc(SCCOc3ccccc3)o2)cc1	D1 ag 81
CCOc1ccccc1OCCN1CCC(Cc2ccccc2)CC1	none
Cc1cc[n+](-c2[nH]c(=O)sc2/C=N/NC([S-])=Nc2ccccc2)cc1C	none
CCOC(=O)N1CCC(Nc2c(NCCCN3CCN(C4CCCCC4)CC3)c(=O)c2=O)CC1	D1 antag -43
Cc1ccc(-n2c(CCC(=O)O)ccc2-c2cccs2)cc1Cl	D1 antag -57
COC(=O)c1ccc(NC(=O)C[n+]2ccccc2)cc1	none
COc1cc(C(=O)Nc2nnc(C3CC3)s2)ccc1OCc1c(C)noc1C	D1 antag -32
CCCCN(C)CCCNC(=O)Cn1ncc2c3ccccc3n(Cc3cc(C)ccc3C)c2c1=O	D1 ag 96.2
CCOc1ccc(NC(=O)CSc2nnc(Cn3cnc([N+](=O)[O-])n3)n2C)cc1	none
CN(Cc1cccs1)C(=O)C1CC(=O)N(Cc2ccccc2)C1 (stereo unspecified)	D1 antag -54.0
COC(=O)CSc1nnc(-c2cccc(O)c2)o1	none
CCOc1ccccc1NC(=O)C1=C(C)Nc2ncnn2C1c1ccccn1 (stereo unspecified)	none
COc1ccc(OC)c(NC(=O)C2CCN(S(=O)(=O)c3ccc4c(c3)CCCC(=O)N4)CC2)c1	none
CN1CCN(S(=O)(=O)c2ccc(NC(=S)NC(=O)c3ccc(Cl)cc3)cc2)CC1	D1 antag -57.1, D1 ag 30.2
Cc1cc(C)c(OCCCNC2CCCC2)c(Br)c1	none
CSc1cccc(NC(=O)Cn2nc(C)c3sc4ccccc4c3c2=O)c1	none
C/C(=N/O)c1ccccn1	none
O=C(COC(=O)C1CCC(=O)N1)Nc1cc(Cl)ccc1Cl (stereo unspecified)	D1 antag -80
COc1ccc(NS(=O)(=O)c2ccc(-n3nnc4ccccc43)c([N+](=O)[O-])c2)cc1	D1 ag 35.8
CCOC(=O)C1CCCN(C(=O)c2nn(-c3ccc(OC)cc3)c(=O)c3c2c2ccccc2n3C)C1 (stereo unspecified)	none
Fc1cccc(CSc2nc(NCCc3ccccc3)c3ccccc3n2)c1	D1 antag -46
CN1CCN(NC(=O)c2ccc(Cl)c(S(=O)(=O)Nc3ccc(Cl)cc3)c2)CC1	D1 antag -38.4
O=C(Cc1ccc(F)cc1)NC1CC(=O)N(c2ccccc2)C1 (stereo unspecified)	none (no result: D1 antag)
CCOC(=O)c1cc2c(ccn2C)n1CC(=O)N1CCN(c2cccc(C(F)(F)F)c2)CC1	D1 antag -38
CCCSc1nc2sc3c(c2c(=O)n1-c1ccc(C)c(Cl)c1)CCN(C(C)=O)C3	none
Cc1cc(C)cc(N(CCC#N)C(=O)CSC2=Nc3ccccc3C3CC=NN23)c1 (stereo unspecified)	TRHR PAM 34
COC(=O)c1ccc(CN2CCN(C3CCCCC3)C(CCO)C2)cc1 (stereo unspecified)	none
CC(C)c1ccc(S(=O)(=O)N2CCN(C(=O)c3cccc(F)c3)CC2)cc1	D1 antag -67.8
CCOC(=O)Cc1csc(NC(=O)Nc2cccc(Cl)c2)n1	D1 antag -42
CCN(CC)c1ccc(/C=C(/C#N)C(=O)NCc2ccccc2)o1	TRHR ag 59, D1 ag 152
O=S(=O)(Nc1ncccn1)c1ccc(NC(=S)Nc2ccc(Cl)cc2)cc1	none
O=C(/C=C/c1ccccc1)Nc1cc(-c2nc3ccccc3o2)ccc1Cl	none
O=C(N/N=C/c1ccc(O)cc1)c1ccc(COc2cc(Cl)ccc2Cl)o1	D1 ag 43
Cc1ccc(Cl)cc1NC(=O)c1ccc(NC(=O)N2CCSc3ncccc32)cc1	none
CC(C)(C)CC(C)(C)NC(=O)Nc1cccc([N+](=O)[O-])c1	D1 antag -40.8
O=C(COC(=O)Cc1ccc(Cl)cc1)NCCc1ccccc1	none (no result: D1 potentiator)
O=C(Nc1ccc(Cl)cc1)N1CCC(c2ccccc2)C1 (stereo unspecified)	D1 antag -33!
O=C(Nc1nnc(/C=C/c2ccccc2)s1)c1ccco1	TRHR PAM 34
Cc1csc(NC(=O)c2cccnc2)n1	D1 antag -36.1
Cc1ccc(C2CC(=O)Nc3cc4c(cc32)OCCO4)cc1 (stereo unspecified)	D1 ag 32
Cc1ccc(C)c(NS(=O)(=O)c2cc3c(cc2C)n(C)c(=O)c(=O)n3C)c1	none
COc1ccc(OC)c(NC(=O)C2CCN(S(=O)(=O)c3c(C)noc3/C=C/c3ccc(C)cc3)CC2)c1	none
CCOC(=O)c1sc(Nc2cccc(C)c2C)nc1C	D1 ag 31
Cc1ccc(Nc2cc(C)c(C#N)c3nc4ccccc4n23)c(C)c1	D1 antag -38
CCN(CC)C1=CC2=CC(=C(C#N)C#N)CCC2CC1 (stereo unspecified)	D1 antag -82.2, D1 ag 487.2
COc1ccc(CCNC(=O)CCCn2c(=O)c3ccccc3n(Cc3cccc(Cl)c3)c2=O)cc1OC	none
Cc1cccc(C)c1NC(=O)Cn1c(=O)n(Cc2ccccc2)c(=O)c2c(C)c(C(=O)N(C)C)sc21	none
COc1ccc(NC(=O)c2cccc(N3C(=O)C4C5C=CC(C6CC56)C4C3=O)c2)c(OC)c1 (stereo unspecified)	D1 antag -39
O=[N+]([O-])c1ccccc1NCCOc1ccccc1	D1 antag -44
Cc1c(CNC(C)CCc2ccccc2)c(C(=O)O)c(C)n1Cc1ccc(F)cc1 (stereo unspecified)	none
COC(=O)C(CCSC)NC(=O)c1cc2c(n(-c3ccc(Cl)cc3)c1=O)CCCC2=O (stereo unspecified)	none
Cc1cc(N2C(=O)c3ccc(C(=O)Nc4ccc(O)cc4C(=O)O)cc3C2=O)no1	D1 antag -35
CCN(CC)c1ccc(C=C2C(=O)OC(c3ccccc3)OC2=O)cc1 (stereo unspecified)	none
CCCCOC(=O)c1ccc(-n2nnc3c(sc4nc(C)cc(C)c43)c2=O)cc1	none
CCOC(=O)C1CCN(C(c2cccs2)c2sc3nc(C)nn3c2O)CC1 (stereo unspecified)	none
Cc1ccc(Oc2nc3c(c(=O)n(Cc4ccccc4)c(=O)n3C)n2C)cc1C	none
COc1ccccc1CN1CCN(C2CCN(C(=O)Nc3ccccc3)CC2)C(=O)C1=O	none
Cc1ccc2c(c1)Cc1c(nc(-c3ccc(F)cc3)nc1SCC(=O)N1CCCCC1)O2	TRHR PAM 33
CSc1ccccc1OCc1cc(C(=O)NCc2cccc(C)n2)no1	none
COc1ccc(NC(=S)N/N=C2/CCCc3c(C)cc(C)cc32)cc1	D1 antag -40
Cc1ccc(NC(=O)CNC(=O)N2CC(=O)Nc3ccccc32)cc1F	none
O=C(CSc1nnnn1-c1cccc2ccccc12)Nc1ccc(C(=O)O)cc1	none
CCOC(=O)C1CCN(C(=O)Cn2c(=O)oc3cc(S(=O)(=O)N4CCCC4)ccc32)CC1	none
CN(c1ccc(OCC(=O)OCC(=O)Nc2ccc(F)cc2)cc1)S(=O)(=O)c1ccc(Cl)cc1	D1 antag -56
